Measurements taken from PubChem BioAssay AID1159580 (chemical genetic matrix, 2015).
Among all 5,500 compounds or so, about 2,000 (36%) were called active. Not shown: some 18% with an inconclusive outcome. Cut-off read from the data, not from the text of the source: active = normalized growth mostly below about 0.91 (no sharp cut-off); inconclusive = no clear call, values can overlap the other calls; inactive = mostly above about 0.92. This is one part of the list.

Assay: chemical genetic growth profiling, strain panel (AID 1159580);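 note: tested at 20 µM; growth read once vehicle control cultures reached saturation at 30 °C; 1 = growth at the plate median or of vehicle wells; lower values mean less growth of the strain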
Settings: growth OD

Measured: normalized growth

CC1CC2C3CCC4=CC(=O)C=C[C@]4(C)[C@@]3(F)[C@@H](O)C[C@]2(C)[C@@]1(O)C(=O)CO (stereo partly drawn)
inactive: S. cerevisiae deletion strains, locus YAL013W, strain DEP1, hits give low values 0.995 | S. cerevisiae deletion strains, locus YAL021C, strain ccr4, hits give low values 0.974 | S. cerevisiae deletion strains, locus YAL026C, strain drs2, hits give low values 0.987 | S. cerevisiae deletion strains, locus YAL030W, strain snc1, hits give low values 0.96 | S. cerevisiae deletion strains, locus YBL061C, strain skt5, hits give low values 0.99 | S. cerevisiae deletion strains, locus YBR009C, strain hhf1, hits give low values 1.03 | S. cerevisiae deletion strains, locus YBR021W, strain FUR4, hits give low values 0.984 | S. cerevisiae deletion strains, locus YBR023C, strain chs3, hits give low values 0.983 | S. cerevisiae deletion strains, locus YBR171W, strain sec66, hits give low values 0.982 | S. cerevisiae deletion strains, locus YBR229C, strain ROT2, hits give low values 0.989 | S. cerevisiae deletion strains, locus YBR231C, strain swc5, hits give low values 1.06 | S. cerevisiae deletion strains, locus YBR279W, strain paf1, hits give low values 1 | S. cerevisiae deletion strains, locus YCL011C, strain gbp2, hits give low values 0.954 | S. cerevisiae deletion strains, locus YCL016C, strain dcc1, hits give low values 0.978 | S. cerevisiae deletion strains, locus YCL029C, strain bik1, hits give low values 0.979 | S. cerevisiae deletion strains, locus YCL061C, strain MRC1, hits give low values 0.995 | S. cerevisiae deletion strains, locus YCL069W, strain vba3, hits give low values 0.995 | S. cerevisiae deletion strains, locus YCR088W, strain abp1, hits give low values 0.996 | S. cerevisiae deletion strains, locus YDL005C, strain med2, hits give low values 0.973 | S. cerevisiae deletion strains, locus YDL035C, strain GPR1, hits give low values 1.03 | S. cerevisiae deletion strains, locus YDL040C, strain nat1, hits give low values 0.975 | S. cerevisiae deletion strains, locus YDL074C, strain BRE1, hits give low values 0.979 | S. cerevisiae deletion strains, locus YDL101C, strain DUN1, hits give low values 0.976 | S. cerevisiae deletion strains, locus YDL185W, strain tfp1, hits give low values 0.982 | S. cerevisiae deletion strains, locus YDL192W, strain arf1, hits give low values 0.974 | S. cerevisiae deletion strains, locus YDR001C, strain nth1, hits give low values 0.988 | S. cerevisiae deletion strains, locus YDR069C, strain doa4, hits give low values 0.979 | S. cerevisiae deletion strains, locus YDR101C, strain arx1, hits give low values 0.984 | S. cerevisiae deletion strains, locus YDR137W, strain rgp1, hits give low values 0.987 | S. cerevisiae deletion strains, locus YDR159W, strain sac3, hits give low values 1.01 | S. cerevisiae deletion strains, locus YDR162C, strain NBP2, hits give low values 1.02 | S. cerevisiae deletion strains, locus YDR195W, strain ref2 0.99 | S. cerevisiae deletion strains, locus YDR297W, strain sur2, hits give low values 0.995 | S. cerevisiae deletion strains, locus YDR318W, strain mcm21, hits give low values 0.983 | S. cerevisiae deletion strains, locus YDR334W, strain swr1, hits give low values 0.976 | S. cerevisiae deletion strains, locus YDR335W, strain msn5, hits give low values 0.984 | S. cerevisiae deletion strains, locus YDR388W, hits give low values 0.968 | S. cerevisiae deletion strains, locus YDR392W, strain spt3, hits give low values 0.904 | S. cerevisiae deletion strains, locus YDR502C, strain sam2, hits give low values 0.991 | S. cerevisiae deletion strains, locus YEL003W, strain gim4, hits give low values 0.963 | S. cerevisiae deletion strains, locus YEL037C, strain rad23, hits give low values 0.976 | S. cerevisiae deletion strains, locus YEL061C, strain CIN8 (second series), hits give low values 0.988 | S. cerevisiae deletion strains, locus YEL061C, strain CIN8, hits give low values 0.994 | S. cerevisiae deletion strains, locus YER015W, strain faa2, hits give low values 0.991 | S. cerevisiae deletion strains, locus YER016W, strain bim1, hits give low values 0.95 | S. cerevisiae deletion strains, locus YER110C, hits give low values 0.958 | S. cerevisiae deletion strains, locus YER111C, strain swi4, hits give low values 0.983 | S. cerevisiae deletion strains, locus YER155C, strain BEM2 (second series), hits give low values 1.03 | S. cerevisiae deletion strains, locus YER155C, strain BEM2, hits give low values 0.984 | S. cerevisiae deletion strains, locus YER167W, strain BCK2, hits give low values 1 | S. cerevisiae deletion strains, locus YFR010W, strain ubp6, hits give low values 1.01 | S. cerevisiae deletion strains, locus YGL078C, strain dbp3, hits give low values 0.971 | S. cerevisiae deletion strains, locus YGL086W, strain mad1, hits give low values 0.98 | S. cerevisiae deletion strains, locus YGL167C, strain pmr1, hits give low values 0.983 | S. cerevisiae deletion strains, locus YGL173C, strain kem1, hits give low values 0.979 | S. cerevisiae deletion strains, locus YGL227W, strain vid30, hits give low values 0.999 | S. cerevisiae deletion strains, locus YGL240W, strain doc1, hits give low values 1.01 | S. cerevisiae deletion strains, locus YGL248W, strain PDE1, hits give low values 0.98 | S. cerevisiae deletion strains, locus YGL253W, strain hxk2, hits give low values 0.974 | S. cerevisiae deletion strains, locus YGR135W, strain pre9, hits give low values 0.969 | S. cerevisiae deletion strains, locus YGR229C, strain SMI1, hits give low values 1.02 | S. cerevisiae deletion strains, locus YGR252W, strain gcn5, hits give low values 1.02 | S. cerevisiae deletion strains, locus YHR013C, strain ard1, hits give low values 0.954 | S. cerevisiae deletion strains, locus YHR027C, strain rpn1, hits give low values 0.992 | S. cerevisiae deletion strains, locus YHR030C, strain SLT2, hits give low values 0.99 | S. cerevisiae deletion strains, locus YHR079C, strain IRE1 (second series), hits give low values 0.965 | S. cerevisiae deletion strains, locus YHR094C, strain hxt1, hits give low values 0.97 | S. cerevisiae deletion strains, locus YHR129C, strain ARP1, hits give low values 0.993 | S. cerevisiae deletion strains, locus YHR142W, strain chs7, hits give low values 0.959 | S. cerevisiae deletion strains, locus YHR200W, strain rpn10, hits give low values 0.983 | S. cerevisiae deletion strains, locus YIL066C, strain RNR3, hits give low values 1 | S. cerevisiae deletion strains, locus YIL073C, strain SPO22, hits give low values 0.972 | S. cerevisiae deletion strains, locus YIL125W, strain kgd1, hits give low values 0.963 | S. cerevisiae deletion strains, locus YIR030C, strain dcg1, hits give low values 0.965 | S. cerevisiae deletion strains, locus YJL092W, strain hpr5, hits give low values 0.963 | S. cerevisiae deletion strains, locus YJL095W, strain BCK1 (second series), hits give low values 0.945 | S. cerevisiae deletion strains, locus YJL095W, strain BCK1, hits give low values 0.96 | S. cerevisiae deletion strains, locus YJL115W, strain asf1, hits give low values 0.976 | S. cerevisiae deletion strains, locus YJL129C, strain trk1, hits give low values 0.965 | S. cerevisiae deletion strains, locus YJL134W, strain LCB3, hits give low values 0.99 | S. cerevisiae deletion strains, locus YJL154C, strain vps35, hits give low values 0.966 | S. cerevisiae deletion strains, locus YJL164C, strain tpk1, hits give low values 1 | S. cerevisiae deletion strains, locus YJL166W, strain qcr8, hits give low values 1 | S. cerevisiae deletion strains, locus YJL168C, strain set2, hits give low values 0.966 | S. cerevisiae deletion strains, locus YJL187C, strain SWE1 (second series), hits give low values 0.982 | S. cerevisiae deletion strains, locus YJR043C, strain POL32, hits give low values 1.04 | S. cerevisiae deletion strains, locus YKL009W, strain mrt4, hits give low values 0.963 | S. cerevisiae deletion strains, locus YKL068W, hits give low values 0.987 | S. cerevisiae deletion strains, locus YKL085W, strain MDH1 (second series), hits give low values 0.985 | S. cerevisiae deletion strains, locus YKL085W, strain MDH1, hits give low values 0.985 | S. cerevisiae deletion strains, locus YKL160W, strain elf1, hits give low values 0.943 | S. cerevisiae deletion strains, locus YKR001C, strain vps1, hits give low values 0.968 | S. cerevisiae deletion strains, locus YKR026C, strain gcn3, hits give low values 0.993 | S. cerevisiae deletion strains, locus YKR091W, strain srl3, hits give low values 0.97 | S. cerevisiae deletion strains, locus YLL001W, strain dnm1, hits give low values 1.01 | S. cerevisiae deletion strains, locus YLL026W, hits give low values 0.997 | S. cerevisiae deletion strains, locus YLL041C, strain sdh2, hits give low values 0.96 | S. cerevisiae deletion strains, locus YLR027C, strain aat2, hits give low values 0.997 | S. cerevisiae deletion strains, locus YLR039C, strain RIC1, hits give low values 0.991 | S. cerevisiae deletion strains, locus YLR058C, strain SHM2, hits give low values 0.984 | S. cerevisiae deletion strains, locus YLR102C, strain apc9, hits give low values 0.982 | S. cerevisiae deletion strains, locus YLR221C, strain rsa3, hits give low values 1.01 | S. cerevisiae deletion strains, locus YLR258W, strain gsy2, hits give low values 0.962 | S. cerevisiae deletion strains, locus YLR262C, strain YPT6 (second series), hits give low values 0.985 | S. cerevisiae deletion strains, locus YLR262C, strain YPT6, hits give low values 0.986 | S. cerevisiae deletion strains, locus YLR268W, strain sec22, hits give low values 0.965 | S. cerevisiae deletion strains, locus YLR320W, strain mms22, hits give low values 1.01 | S. cerevisiae deletion strains, locus YLR330W, strain CHS5, hits give low values 0.99 | S. cerevisiae deletion strains, locus YLR342W, strain FKS1 (second series), hits give low values 1.02 | S. cerevisiae deletion strains, locus YLR342W, strain FKS1, hits give low values 0.977 | S. cerevisiae deletion strains, locus YLR357W, strain rsc2, hits give low values 0.994 | S. cerevisiae deletion strains, locus YLR370C, strain arc18, hits give low values 0.99 | S. cerevisiae deletion strains, locus YLR371W, strain rom2, hits give low values 0.96 | S. cerevisiae deletion strains, locus YLR384C, strain iki3, hits give low values 1.01 | S. cerevisiae deletion strains, locus YLR418C, strain cdc73, hits give low values 0.974 | S. cerevisiae deletion strains, locus YML016C, strain PPZ1, hits give low values 0.989 | S. cerevisiae deletion strains, locus YML032C, strain rad52, hits give low values 0.981 | S. cerevisiae deletion strains, locus YML120C, strain ndi1, hits give low values 0.979 | S. cerevisiae deletion strains, locus YML124C, strain tub3, hits give low values 0.973 | S. cerevisiae deletion strains, locus YMR058W, strain fet3, hits give low values 0.988 | S. cerevisiae deletion strains, locus YMR078C, strain ctf18, hits give low values 0.958 | S. cerevisiae deletion strains, locus YMR125W, strain sto1, hits give low values 0.97 | S. cerevisiae deletion strains, locus YMR129W, hits give low values 0.975 | S. cerevisiae deletion strains, locus YMR205C, strain PFK2, hits give low values 1.01 | S. cerevisiae deletion strains, locus YMR223W, strain ubp8, hits give low values 0.977 | S. cerevisiae deletion strains, locus YMR231W, strain pep5, hits give low values 0.987 | S. cerevisiae deletion strains, locus YMR263W, strain SAP30, hits give low values 0.979 | S. cerevisiae deletion strains, locus YMR307W, strain GAS1, hits give low values 1.03 | S. cerevisiae deletion strains, locus YNL067W, strain RPL9B, hits give low values 0.961 | S. cerevisiae deletion strains, locus YNL071W, strain lat1, hits give low values 0.993 | S. cerevisiae deletion strains, locus YNL128W, strain TEP1, hits give low values 0.973 | S. cerevisiae deletion strains, locus YNL153C, strain GIM3, hits give low values 0.981 | S. cerevisiae deletion strains, locus YNL209W, strain ssb2, hits give low values 0.98 | S. cerevisiae deletion strains, locus YNL233W, strain BNI4, hits give low values 0.965 | S. cerevisiae deletion strains, locus YNL248C, strain rpa49, hits give low values 0.907 | S. cerevisiae deletion strains, locus YNL250W, strain rad50, hits give low values 0.962 | S. cerevisiae deletion strains, locus YNL271C, strain bni1, hits give low values 0.962 | S. cerevisiae deletion strains, locus YNL298W, strain CLA4, hits give low values 0.966 | S. cerevisiae deletion strains, locus YNL307C, strain MCK1, hits give low values 0.981 | S. cerevisiae deletion strains, locus YNL322C, strain KRE1 (second series), hits give low values 0.96 | S. cerevisiae deletion strains, locus YNR049C, strain mso1, hits give low values 0.968 | S. cerevisiae deletion strains, locus YNR052C, strain pop2, hits give low values 0.966 | S. cerevisiae deletion strains, locus YOL012C, strain htz1 0.786 | S. cerevisiae deletion strains, locus YOL147C, strain pex11, hits give low values 0.971 | S. cerevisiae deletion strains, locus YOR001W, strain rrp6, hits give low values 1.04 | S. cerevisiae deletion strains, locus YOR061W, strain CKA2, hits give low values 0.993 | S. cerevisiae deletion strains, locus YOR069W, strain VPS5, hits give low values 0.986 | S. cerevisiae deletion strains, locus YOR070C, strain gyp1, hits give low values 0.988 | S. cerevisiae deletion strains, locus YOR080W, strain dia2, hits give low values 0.957 | S. cerevisiae deletion strains, locus YOR083W, strain WHI5, hits give low values 0.914 | S. cerevisiae deletion strains, locus YOR106W, strain vam3, hits give low values 0.942 | S. cerevisiae deletion strains, locus YOR136W, strain idh2, hits give low values 0.986 | S. cerevisiae deletion strains, locus YOR144C, strain elg1, hits give low values 0.972 | S. cerevisiae deletion strains, locus YOR184W, strain ser1, hits give low values 0.979 | S. cerevisiae deletion strains, locus YOR265W, strain rbl2, hits give low values 0.989 | S. cerevisiae deletion strains, locus YOR270C, strain vph1, hits give low values 0.939 | S. cerevisiae deletion strains, locus YOR290C, strain snf2, hits give low values 0.962 | S. cerevisiae deletion strains, locus YOR316C, strain cot1, hits give low values 0.98 | S. cerevisiae deletion strains, locus YPL051W, strain arl3, hits give low values 0.992 | S. cerevisiae deletion strains, locus YPL078C, strain atp4, hits give low values 0.953 | S. cerevisiae deletion strains, locus YPL106C, strain sse1, hits give low values 0.982 | S. cerevisiae deletion strains, locus YPL240C, strain hsp82, hits give low values 1.01 | S. cerevisiae deletion strains, locus YPR119W, strain clb2, hits give low values 0.973 | S. cerevisiae deletion strains, locus YPR141C, strain kar3, hits give low values 0.961 | S. cerevisiae deletion strains, locus YPR163C, strain tif3, hits give low values 0.981 | S. cerevisiae deletion strains, locus YPR167C, strain met16, hits give low values 0.962 | S. cerevisiae deletion strains, strain wtn01, hits give low values 0.963 | S. cerevisiae strains, strain wild type, hits give low values 0.995
